Reference: the supplement of paper PMC8728848
The entries come from a sample that favours the strongest signals as a whole.

How the values were obtained:
Assay in all cases: glycan array binding signal (z-score within array); higher = stronger binding
Conditions in all cases: glycan notation: IUPAC condensed, linker removed
[1] = biological target: Fuc(a1-2)Gal(b1-3)GalNAc(a1-3)[Fuc(a1-2)]Gal(b1-4)Glc
Procedure, shortened: (§1)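 Negative Z-scores can be read as non-binding. The Z-score is calculated within each array and then averaged across arrays of one protein sequence at different concentrations or buffers and across linkers. Arrays, 3228 in all, were curated from the Consortium for Functional Glycomics database and kept only where the protein sequence was available.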

[2] = biological target: Fuc(a1-2)Gal(b1-3)[Fuc(a1-4)]GlcNAc(b1-2)Man(a1-3)[Fuc(a1-2)Gal(b1-3)[Fuc(a1-4)]GlcNAc(b1-2)Man(a1-3)]Man(b1-4)GlcNAc(b1-4)GlcNAc
Procedure, shortened: as §1

[3] = biological target: Fuc(a1-2)Gal(b1-4)Fuc(a1-3)]GlcNAc(b1-2)Man(a1-3)[Fuc(a1-2)Gal(b1-4)[Fuc(a1-3)]GlcNAc(b1-2)Man(a1-6)]Man(b1-4)GlcNAc(b1-4)GlcNAc
Procedure, shortened: as §1

[4] = biological target: Fuc(a1-2)Gal(b1-4)GlcNAc(b1-3)Gal(b1-4)GlcNAc
Procedure, shortened: as §1

[5] = biological target: Fuc(a1-2)Gal(b1-4)GlcNAc(b1-3)Gal(b1-4)GlcNAc(b1-3)Gal(b1-4)GlcNAc
Procedure, shortened: as §1

[6] = biological target: Fuc(a1-2)Gal(b1-4)GlcNAc(b1-3)[Fuc(a1-3)[Gal(b1-4)]GlcNAc(b1-6)]Gal(b1-4)Glc
Procedure, shortened: as §1

[7] = biological target: Fuc(a1-2)[Gal(a1-4)]Gal(b1-4)GlcNAc
Procedure, shortened: as §1

[8] = biological target: Fuc(a1-2)[GalNAc(a1-3)]Gal(b1-3)GalNAc(a1-3)[Fuc(a1-2)]Gal(b1-4)GlcNAc
Procedure, shortened: as §1

[9] = biological target: Fuc(a1-2)[GalNAc(a1-3)]Gal(b1-3)GlcNAc(b1-6)GalNAc
Procedure, shortened: as §1

[10] = biological target: Fuc(a1-3)[Gal(b1-4)]GlcNAc(b1-3)Gal(b1-3)[Fuc(a1-4)]GlcNAc
Procedure, shortened: as §1

[11] = biological target: Gal(a1-4)Gal(b1-3)GlcNAc(b1-2)Man(a1-3)[Gal(a1-4)Gal(b1-3)GlcNAc(b1-2)Man(a1-6)]Man(b1-4)GlcNAc(b1-4)GlcNAc
Procedure, shortened: as §1

[12] = biological target: Gal(b1-3)GalNAc(b1-3)Gal
Procedure, shortened: as §1

[13] = biological target: Gal(b1-3)GlcNAc(b1-3)Gal(b1-4)Glc
Procedure, shortened: as §1

[14] = biological target: Gal(b1-3)[Fuc(a1-4)]GlcNAc(b1-3)Gal(b1-3)[Fuc(a1-4)]GlcNAc
Procedure, shortened: as §1

[15] = biological target: Gal(b1-4)GalNAc(a1-3)[Fuc(a1-2)]Gal(b1-4)GlcNAc
Procedure, shortened: as §1

[16] = biological target: Gal(b1-4)GlcNAc(b1-2)[Gal(b1-4)GlcNAc(b1-4)]Man(a1-3)[Gal(b1-4)GlcNAc(b1-2)Man(a1-6)]Man(b1-4)GlcNAc(b1-4)GlcNAc
Procedure, shortened: as §1

[17] = biological target: Gal(b1-4)GlcNAc(b1-3)Gal(b1-3)GalNAc
Procedure, shortened: as §1

[18] = biological target: Gal(b1-4)GlcNAc(b1-3)Gal(b1-4)GlcNAc(b1-2)[Gal(b1-4)GlcNAc(b1-3)Gal(b1-4)GlcNAc(b1-6)]Man(a1-6)[Gal(b1-4)GlcNAc(b1-3)Gal(b1-4)GlcNAc(b1-2)Man(a1-3)]Man(b1-4)GlcNAc(b1-4)[Fuc(a1-6)]GlcNAc
Procedure, shortened: as §1

[19] = biological target: Gal(b1-4)GlcNAc(b1-3)Gal(b1-4)GlcNAc(b1-3)Gal(b1-4)GlcNAc(b1-2)Man(a1-3)[Gal(b1-4)GlcNAc(b1-3)Gal(b1-4)GlcNAc(b1-3)Gal(b1-4)GlcNAc(b1-2)Man(a1-6)]Man(b1-4)GlcNAc(b1-4)GlcNAc
Procedure, shortened: as §1

[20] = biological target: Gal(b1-4)GlcNAc(b1-3)Gal(b1-4)GlcNAc(b1-3)Gal(b1-4)GlcNAc(b1-2)[Gal(b1-4)GlcNAc(b1-3)Gal(b1-4)GlcNAc(b1-3)Gal(b1-4)GlcNAc(b1-6)]Man(a1-6)[Gal(b1-4)GlcNAc(b1-3)Gal(b1-4)GlcNAc(b1-3)Gal(b1-4)GlcNAc(b1-2)Man(a1-3)]Man(b1-4)GlcNAc(b1-4)[Fuc(a1-6)]GlcNAc
Procedure, shortened: as §1

[21] = biological target: Gal(b1-4)GlcNAc(b1-3)Gal(b1-4)GlcNAc(b1-6)[Gal(b1-3)]GalNAc
Procedure, shortened: as §1

[22] = biological target: Gal(b1-4)GlcNAc(b1-3)[GlcNAc(b1-6)]Gal(b1-4)GlcNAc
Procedure, shortened: as §1

[23] = biological target: Gal3S(b1-4)Glc6S
Procedure, shortened: as §1

[24] = biological target: Gal3S(b1-4)[Fuc(a1-3)]Glc6S
Procedure, shortened: as §1

[25] = biological target: Gal3S4S(b1-4)GlcNAc
Procedure, shortened: as §1

[26] = biological target: GalNAc(a1-3)Gal
Procedure, shortened: as §1

[27] = biological target: GalNAc(a1-3)GalNAc(b1-3)Gal(a1-4)Gal(b1-4)Glc
Procedure, shortened: as §1

[28] = biological target: GalNAc(b1-3)Gal(a1-4)Gal(b1-4)GlcNAc(b1-3)Gal(b1-4)Glc
Procedure, shortened: as §1

[29] = biological target: Glc(a1-4)Glc
Procedure, shortened: as §1

[30] = biological target: Glc(a1-6)Glc(a1-6)Glc
Procedure, shortened: as §1

[31] = biological target: GlcA3S(b1-3)Gal(b1-4)GlcNAc(b1-2)Man
Procedure, shortened: as §1

[32] = biological target: GlcA3S(b1-3)Gal(b1-4)GlcNAc(b1-3)Gal(b1-4)Glc
Procedure, shortened: as §1

[33] = biological target: GlcNAc(a1-4)Gal(b1-4)GalNAc
Procedure, shortened: as §1

[34] = biological target: GlcNAc(a1-4)Gal(b1-4)GlcNAc(b1-3)Gal(b1-4)[Fuc(a1-3)]GlcNAc(b1-3)Gal(b1-4)[Fuc(a1-3)]GlcNAc
Procedure, shortened: as §1

[35] = biological target: GlcNAc(b1-2)[GlcNAc(b1-4)]Man(a1-3)[GlcNAc(b1-4)][GlcNAc(b1-2)[GlcNAc(b1-6)]Man(a1-6)]Man(b1-4)GlcNAc(b1-4)[Fuc(a1-6)]GlcNAc
Procedure, shortened: as §1

[36] = biological target: GlcNAc(b1-3)Gal(b1-4)GlcNAc(b1-3)Gal(b1-4)GlcNAc(b1-3)Gal(b1-4)GlcNAc(b1-2)Man(a1-3)[GlcNAc(b1-3)Gal(b1-4)GlcNAc(b1-3)Gal(b1-4)GlcNAc(b1-3)Gal(b1-4)GlcNAc(b1-2)Man(a1-6)]Man(b1-4)GlcNAc(b1-4)GlcNAc
Procedure, shortened: as §1

[37] = biological target: GlcNAc(b1-6)GalNAc
Procedure, shortened: as §1

[38] = biological target: Man(a1-3)[Man(a1-6)]Man(b1-4)GlcNAc(b1-4)[Fuc(a1-6)]GlcNAc
Procedure, shortened: as §1

[39] = biological target: Neu5Ac(a2-3)Gal(b1-3)GlcNAc(b1-2)Man
Procedure, shortened: as §1

[40] = biological target: Neu5Ac(a2-3)Gal(b1-3)GlcNAc(b1-2)Man(a1-3)[GlcNAc(b1-4)][Neu5Ac(a2-3)Gal(b1-3)GlcNAc(b1-2)Man(a1-6)]Man(b1-4)GlcNAc(b1-4)GlcNAc
Procedure, shortened: as §1

[41] = biological target: Neu5Ac(a2-3)Gal(b1-3)GlcNAc(b1-3)GalNAc
Procedure, shortened: as §1

[42] = biological target: Neu5Ac(a2-3)Gal(b1-3)GlcNAc(b1-6)GalNAc
Procedure, shortened: as §1

[43] = biological target: Neu5Ac(a2-3)Gal(b1-3)[Fuc(a1-4)]GlcNAc
Procedure, shortened: as §1

[44] = biological target: Neu5Ac(a2-3)Gal(b1-4)GlcNAc(b1-2)Man(a1-3)[Neu5Ac(a2-6)Gal(b1-4)GlcNAc(b1-2)Man(a1-6)]Man(b1-4)GlcNAc(b1-4)GlcNAc
Procedure, shortened: as §1

[45] = biological target: Neu5Ac(a2-3)Gal(b1-4)GlcNAc(b1-3)Gal
Procedure, shortened: as §1

[46] = biological target: Neu5Ac(a2-3)Gal(b1-4)GlcNAc(b1-3)Gal(b1-4)GlcNAc(b1-6)[Gal(b1-3)]GalNAc
Procedure, shortened: as §1

[47] = biological target: Neu5Ac(a2-6)Gal(b1-4)GlcNAc(b1-2)Man(a1-3)[Neu5Ac(a2-6)Gal(b1-4)GlcNAc(b1-2)Man(a1-6)]Man(b1-4)GlcNAc(b1-4)GlcNAc
Procedure, shortened: as §1

[48] = biological target: Neu5Ac(a2-6)GlcNAc(b1-4)GlcNAc(b1-4)GlcNAc
Procedure, shortened: as §1

[49] = biological target: Neu5Ac(b2-6)GalNAc
Procedure, shortened: as §1

[50] = biological target: Neu5Gc(a2-3)Gal(b1-3)GlcNAc
Procedure, shortened: as §1

[51] = biological target: Neu5Gc(a2-3)Gal(b1-4)GlcNAc
Procedure, shortened: as §1

[52] = biological target: Neu5Gc(a2-6)GalNAc
Procedure, shortened: as §1

B1: Epa11 (Candida glabrata) (protein)
chain: MGSSHHHHHHSSGLVPRGSHMASSNAPNYPVGCSPSVGTQLTPGLSLEVYAYPMDGNNGYCWNATYKDPEFPRSGYLKNKLLGKADGVVGPLNFLAKNKDCSPKVDTLPAGFNFPQPITVTNFTMVLFGYLAPKQSGKYTFKLLADDLLLLNLGATNAFDCCNREATKNNLGEFLAYNLWPNQDKNVTVYLEKGVYYPLRLFFNNRDGGSQLDFSYYFNDSPAPLTDFSGMFFSVPDGAECPARI
With B1 the “glycan array binding signal (z-score)” value [1] was -0.518, the “glycan array binding signal (z-score)” value [2] was -0.183 and the “glycan array binding signal (z-score)” value [3] was 2.88. For the same binder, the “glycan array binding signal (z-score)” value [4] was -0.92, the “glycan array binding signal (z-score)” value [5] was -0.015 and the “glycan array binding signal (z-score)” value [6] was 0.437. For the same binder, the “glycan array binding signal (z-score)” value [7] was 0.294, the “glycan array binding signal (z-score)” value [8] was -0.24 and the “glycan array binding signal (z-score)” value [9] was -0.276. The “glycan array binding signal (z-score)” value [10] was -0.232, the “glycan array binding signal (z-score)” value [11] was 1.7 and the “glycan array binding signal (z-score)” value [12] was -0.185. For the same binder, the “glycan array binding signal (z-score)” value [13] was -0.214, the “glycan array binding signal (z-score)” value [14] was 2.35 and the “glycan array binding signal (z-score)” value [15] was -0.453. The “glycan array binding signal (z-score)” value [16] was -0.412, the “glycan array binding signal (z-score)” value [17] was -0.415 and the “glycan array binding signal (z-score)” value [18] was 1.98. For the same binder, the “glycan array binding signal (z-score)” value [19] was 2.67, the “glycan array binding signal (z-score)” value [20] was 1.94 and the “glycan array binding signal (z-score)” value [21] was 1.77. The “glycan array binding signal (z-score)” value [22] was -0.836, the “glycan array binding signal (z-score)” value [23] was 0.304 and the “glycan array binding signal (z-score)” value [24] was 1.71. For the same binder, the “glycan array binding signal (z-score)” value [25] was -0.9, the “glycan array binding signal (z-score)” value [26] was -0.428 and the “glycan array binding signal (z-score)” value [27] was -0.437. The “glycan array binding signal (z-score)” value [28] was -0.094, the “glycan array binding signal (z-score)” value [29] was -1.42 and the “glycan array binding signal (z-score)” value [30] was -0.516. The “glycan array binding signal (z-score)” value [31] was 0.356, the “glycan array binding signal (z-score)” value [32] was -0.579 and the “glycan array binding signal (z-score)” value [33] was -0.891. For the same binder, the “glycan array binding signal (z-score)” value [34] was 0.211, the “glycan array binding signal (z-score)” value [35] was 2.33 and the “glycan array binding signal (z-score)” value [36] was -0.16. For the same binder, the “glycan array binding signal (z-score)” value [37] was -0.586, the “glycan array binding signal (z-score)” value [38] was 5.52 and the “glycan array binding signal (z-score)” value [39] was -0.819. For the same binder, the “glycan array binding signal (z-score)” value [40] was 2.81, the “glycan array binding signal (z-score)” value [41] was 0.127 and the “glycan array binding signal (z-score)” value [42] was 0.52. The “glycan array binding signal (z-score)” value [43] was -0.534, the “glycan array binding signal (z-score)” value [44] was -0.573 and the “glycan array binding signal (z-score)” value [45] was -0.477. The “glycan array binding signal (z-score)” value [46] was -0.079, the “glycan array binding signal (z-score)” value [47] was -0.433 and the “glycan array binding signal (z-score)” value [48] was -0.053. The “glycan array binding signal (z-score)” value [49] was -0.375, the “glycan array binding signal (z-score)” value [50] was 0.029 and the “glycan array binding signal (z-score)” value [51] was -0.644. For the same binder, the “glycan array binding signal (z-score)” value [52] was -0.604.
